# Source: PubChem BioAssay (several laboratories)
# CYP2C19 act: activators of human cytochrome P450 2C19. P33261. recombinant CYP2C19, luciferin-H EGE luminescence; active compounds read high; 0 = fully inhibited enzyme, 1 = untreated enzyme. activation factor at 5 µM. 96,000 tested, under 10 active. AID 1025;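 active = activation factor of at least 2 at 5 µM in the primary screen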;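 also: 0 = wells with 2.5 mM tranylcypromine and 1 = vehicle-only wells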
# CYP2C19 inh: human CYP2C19 inhibition; P33261; CYP2C19 Supersomes, luciferin-H EGE luminescence, 30 min; inhibition, % at 5 µM; 96,000 compounds, 21% hits;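 active = CYP2C19 inhibition above a set limit at 5 µM in the primary screen, cut at about 50% in these data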;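 also: plate controls were negative control wells for no effect and 2.5 mM tranylcypromine positive control for full effect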
# CYP2C9 inhib: blocks human cytochrome P450 2C9 | CYP2C9 Supersomes, luciferin-H conversion, luminescence | inhibition, % at 5 µM | 96,000 compounds, 20% hits;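 active = blocking of liver enzyme CYP2C9 beyond about 50% at 5 µM, limit read from the data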
# CYP2C9 activ: CYP2C9 (human) activation | P11712 | recombinant CYP2C9, luciferin-H conversion, luminescence; active compounds read high; factor 1 = untreated enzyme, 0 = blocked | activation factor at 5 µM | 96,000 compounds, 1.4% hits | AID 1024;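 active = activation factor of 2 or more for CYP2C9 at a 5 µM dose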;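 also: 0 = sulfaphenazole-blocked wells and 1 = vehicle-only wells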
# Cav32 inh: human Cav3.2 channel inhibition, primary screen; Cav3.2-expressing cells, Fluo-4 calcium fluorescence FDSS; active compounds read low; 100,000 compounds, 4% hits; B-score at 10 µM; O95180;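 active = single-dose well whose peak fluorescence ratio is a statistical outlier from its plate by either plate-standardised score or position-corrected B-score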
# * marks the source's active call; other numbers are inactive results; . = not tested or not shown. Rows were chosen to be rich in hits. Some 27% of all compounds tested hit in one or more screens of this group.
SMILES,CYP2C19 act,CYP2C19 inh,CYP2C9 inhib,CYP2C9 activ,Cav32 inh
CCOC(=O)c1ccc(Nc2ccc(-c3ccc(OC)c(OC)c3)nn2)cc1,0.7,31,16,0.8,.
O=C(Nc1ccc(Cl)cc1Cl)c1n[nH]c(Cn2cncn2)n1,0.5,53*,51*,0.5,0.25
CCn1c(SCC(=O)Nc2cc(C)on2)nnc1-c1cccs1,0.2,83*,31,0.7,0.46
CCC(C)Nc1c2c(nc3c(-c4ccccc4)c(C)nn13)CCC2 (stereo not given),1,4,28,0.7,-0.24
CCSc1nnc(NC(=O)c2nn(C(C)C)c(=O)c3ccccc23)s1,0.9,7,16,0.8,-0.22
O=C(Cn1nnc(-c2ccc(Cl)cc2)n1)NC1CC2CCC1C2 (stereo not given),0.6,38,30,0.7,-4.6*
CCCS(=O)(=O)c1c(S(=O)(=O)CCC)c2ccccn2c1C(=O)OC,0.8,20,52*,0.5,0.015
C=CCn1c(CNC(=O)c2cccs2)nnc1SCC(=O)Nc1ccc(C(=O)O)cc1,1,-5,-3,1,0.5
COc1ccc(S(=O)(=O)Cc2ccc(C(=O)N3CCN(c4cc(Cl)ccc4C)CC3)o2)cc1,0.4,61*,85*,0.2,-2
Cc1cccc(NC(=O)C2CCCN(S(=O)(=O)c3cccc4cccnc34)C2)c1 (stereo not given),0.2,81*,-11,1.1,-0.57
CCOC(=O)C[C@H]1c2ccccc2S(=O)(=O)N1Cc1cccc(C(F)(F)F)c1,.,.,.,.,-1.7
CCOc1ccccc1C(=O)NC(C)c1ccc2c(c1)OCO2 (stereo not given),0.2,80*,-45,1.5,-0.34
Cc1cc(C)cc(N(CC(=O)Nc2cccc(C)n2)S(=O)(=O)c2c(C)noc2C)c1,.,.,.,.,-2.6
Nn1c(SCc2csc(-c3ccccc3)n2)nnc1-c1cccs1,0.9,11,-3,1,0.011
Cc1cc(=O)oc2cc(OCC(O)CN3CCc4ccccc4C3)ccc12 (stereo not given),0.4,65*,100*,0,0.92
CCCCN(Cc1ccccc1)C(=O)C1CCN(S(=O)(=O)c2c(C)noc2C)CC1,1,4,1,1,1.9
Cc1cccc(NC(=O)C2(c3ccc([N+](=O)[O-])cc3)CCCC2)c1,0.2,78*,39,0.6,-5.5*
O=C(O)C1C(c2ccccc2)C(C(=O)N2CCOCC2)C1c1ccccc1 (stereo not given),1.1,-10,4,1,0.5
O=C(OCCOc1ccc(Br)cc1)c1cnccn1,0.4,62*,-6,1.1,0.19
COc1cc(/C=C2\Oc3cc(O)ccc3C2=O)ccc1O,.,.,.,.,-2.7
CCOC(=O)C(=O)/C(=C\N(C)C)c1onc(-c2ccccc2Cl)c1C(=O)OC,0.6,44,67*,0.3,.
CC(C)CNC(=O)NC(=O)CSc1nc2ccccc2n1CC(C)C,0.5,47,-8,1.1,-4
COc1cc(NC(=O)CSc2nc3ccccc3cc2Cc2ccccc2)cc(OC)c1,0.2,83*,64*,0.4,-3
O=C(c1cc(C2CC2)on1)N1CCOCC1,1,-3,-5,1.1,-0.32
O=C(COC(=O)c1ccc(Cl)s1)c1cc2ccccc2o1,0.3,70*,43,0.6,-0.68
SMILES,CYP2C19 act,CYP2C19 inh,CYP2C9 inhib,CYP2C9 activ,Cav32 inh
CC1/C(=N/O)CC(c2ccccc2)NC1c1ccccc1 (stereo not given),0.3,70*,51*,0.5,0.49
O=C(c1ccc(S(=O)(=O)N2CCC(c3nc4ccccc4[nH]3)CC2)cc1)N1CCOCC1,0.5,47,35,0.6,0.63
Cc1ccc(S(=O)(=O)NCC(=O)Nc2ccc(C(F)(F)F)cc2)cc1,0.8,24,9,0.9,-1.2
COc1ccc(S(=O)(=O)N2CCCC2C(=O)Nc2ccc(C(C)=O)cc2)cc1 (stereo not given),0.4,57*,30,0.7,0.38
O=S(=O)(c1cccc2c(S(=O)(=O)N3CCCC3)cccc12)N1CCCC1,1,1,16,0.8,-0.039
c1ccc(N2CCN(Cc3ccsc3)CC2)nc1,0.8,17,5,1,-0.35
Cc1cc(C)c(C#N)c(Nc2ccccc2)n1,.,.,.,.,-0.34
N[C@H]1CONC1=O,.,.,.,.,0.04
Cc1nc(CS(=O)(=O)c2ccc(Cl)cc2)cc(Sc2ccccc2Cl)n1,0.5,52*,67*,0.3,-4.5*
CC1CCc2c(sc3nc(CN4CCOCC4)nc(NS(=O)(=O)c4cccc([N+](=O)[O-])c4)c23)C1 (stereo not given),0.7,26,84*,0.2,.
CC1CCc2cc(F)ccc2N1C(=O)CN1C(=O)c2ccccc2C1=O (stereo not given),0.7,33,34,0.7,0.072
CC(Sc1nnc(N)s1)C(=O)Nc1ccc(N2CCOCC2)cc1 (stereo not given),1.1,-5,-12,1.1,0.78
